A selection: hits, their analogues and other compounds. The true share with any hit is near 12%.
G9a inh: G9a (human) methyltransferase inhibition; G9a H3K9 monomethylation, AlphaScreen, 2 h; Potency, µM (doses to about 102 µM), for inactives: top-dose activity, negative = inhibition, most hits filed as inhibitors; hit rate 8.8% among 350,000; Q96KQ7; note: % is set by controls: 0 for no effect and ±100 for the full control effect; nearly all actives have a fitted effect of over 75% in size
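Methyltransferase reactions run at room temperature for 2 h (20 nM enzyme, 500 nM biotin-H3K9 peptide, 20 uM SAM) after a 15 min compound preincubation; product detected by AlphaScreen beads and anti-H3K9me1 antibody.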
HP1b chromo inh: HP1-beta chromodomain-methylated histone interaction inhibition; Potency, µM (doses to about 114 µM), without a hit: top-dose activity change, negative = inhibition, usual class: inhibitors; AID 540317; hit rate 0.56% among 390,000; P83916; AlphaScreen HP1-beta / biotin-H3K9me3 peptide binding; note: nearly all actives have a fitted effect of over 70% in size
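HP1-beta protein (50 nM final) preincubated 30 min at room temperature with biotinylated H3(1-18)K9me3 peptide (50 nM) in PBS pH 7.4, 0.01% Tween-20, then compound added for 30 min. AlphaScreen streptavidin donor/nickel chelate acceptor beads (10 ug/mL final), 30 min dark, luminescence read.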
JMJD2A Tudor: inhibitors of human JMJD2A Tudor domain. AID 504339. Potency, µM (titrated, usually from 114 µM), without a hit: at the top dose activity change, negative = inhibition, hits mostly inhibitors. hit rate 4.4% among 390,000. AlphaScreen JMJD2A-Tudor / H3K4me3 peptide binding. O75164; note: % is set by controls: 0 for no effect and ±100 for the full control effect; nearly all actives have a fitted effect of over 50% in size
L3MBTL1 block: L3MBTL1 (human) inhibition. AID 485360. Potency, µM (top dose mostly 57.1 µM), without a hit: at the highest dose activity, negative = inhibition, actives largely listed as inhibitors. AlphaScreen L3MBTL1–H3K9me1 peptide binding. hit rate 0.66% among 230,000. Q9Y468; note: % is set by controls: 0 for no effect and ±100 for the full control effect; nearly all actives have a fitted effect of over 60% in size
Target sequence (Q9Y468 whole entry, looked up): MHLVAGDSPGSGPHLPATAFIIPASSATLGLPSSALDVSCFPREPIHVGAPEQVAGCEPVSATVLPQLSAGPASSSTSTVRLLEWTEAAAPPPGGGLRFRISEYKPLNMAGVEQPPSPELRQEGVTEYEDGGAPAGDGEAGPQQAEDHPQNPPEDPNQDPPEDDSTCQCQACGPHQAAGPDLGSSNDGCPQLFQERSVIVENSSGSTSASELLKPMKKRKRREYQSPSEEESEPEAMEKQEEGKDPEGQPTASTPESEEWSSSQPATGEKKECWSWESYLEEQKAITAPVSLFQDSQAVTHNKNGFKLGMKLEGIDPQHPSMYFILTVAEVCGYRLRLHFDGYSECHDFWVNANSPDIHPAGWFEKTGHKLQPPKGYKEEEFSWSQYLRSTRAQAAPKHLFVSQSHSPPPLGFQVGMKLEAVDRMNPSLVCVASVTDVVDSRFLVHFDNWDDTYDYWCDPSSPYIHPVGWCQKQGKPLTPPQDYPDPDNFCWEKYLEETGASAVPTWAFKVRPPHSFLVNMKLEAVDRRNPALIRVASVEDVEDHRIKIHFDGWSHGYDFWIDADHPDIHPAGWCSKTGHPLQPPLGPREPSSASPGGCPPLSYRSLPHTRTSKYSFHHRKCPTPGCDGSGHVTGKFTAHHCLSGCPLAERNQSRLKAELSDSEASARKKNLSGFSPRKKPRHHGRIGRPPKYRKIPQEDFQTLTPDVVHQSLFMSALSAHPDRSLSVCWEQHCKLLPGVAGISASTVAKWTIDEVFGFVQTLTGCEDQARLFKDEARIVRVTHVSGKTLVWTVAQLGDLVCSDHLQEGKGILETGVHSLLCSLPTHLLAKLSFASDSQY
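First, the protein-peptide complex forms for 30 min at room temperature (L3MBTL1 50 nM, biotinylated H3K9me1 peptide 75 nM). Next, compounds are pin-transferred and incubated 30 min. Finally, AlphaScreen beads are added and read after 30 min.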
BAZ2B inh: blocks human BAZ2B | Q9UIF8 | Potency, µM (top dose mostly 114 µM), inactives show at the highest dose activity change, negative = inhibition, usual class: inhibitors | AlphaScreen BAZ2B-H3K14Ac peptide displacement | AID 504333 | hit rate 4.4% among 360,000; note: % is set by controls: 0 for no effect and ±100 for the full control effect; nearly all actives have a fitted effect of over 60% in size
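Protein-peptide AlphaScreen: BAZ2B 50 nM, b-H3K14Ac 50 nM, 1x PBS pH 7.4 + 0.01% Tween-20. Preincubation 30 min RT; cpd 30 min RT (top 110 uM); beads 20 min RT, light-protected.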
Sfp PPTase inh: blocks B. subtilis Sfp PPTase activity; Q9F4F7; Biochemical Sfp PPTase activity, qHTS; Potency, µM, without a hit: largest response in the series, negative = inhibition, actives largely listed as inhibitors; hit rate 3.5% among 310,000; AID 1490;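 note: the enzyme is Sfp with the accession as filed and its product quenches rhodamine fluorescence; 0% = enzyme reaction without inhibitor and -100% = no enzyme wells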
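Fluorescence-quenching assay with 15 nM Sfp, 5 uM rhodamine-CoA and 12.5 uM BHQ-2-labelled ybbR peptide in pH 7.6 Hepes/MgCl2 buffer. Enzyme was pre-incubated with compound for 15 min at room temperature. Rate was taken from the 30-min fluorescence change (525/598 nm).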
Numbers without * were called inactive; ? = inconclusive; nt = no result shown; ! = not active in a repeat; [ ] = remark or other dose. Calls come from the whole dose curve; as a rule, active = well fitted curve in the direction sought with a large enough effect; inconclusive = small, poorly fitted or top-dose-only effect, or another doubt; inactive = no such curve, though single readings can be large; an effect the other way counts as inactive or inconclusive. Potency is the fitted concentration of half-maximal effect.

SMILES	G9a inh	HP1b chromo inh	JMJD2A Tudor	L3MBTL1 block	BAZ2B inh	Sfp PPTase inh
COc1ccc(NC(=O)CSc2nnc(C)c3ccccc23)cc1	50.1µM*	19.0%[57 µM]	-22.0%	nt	-28.6%	-0.1%
CCCCn1cnc2c1c(=O)n(C)c(=O)n2C	6.4%[59 µM]	7.1%	-13.5%	9.4%	-2.3%	11.4%
O=C(c1cc(-c2ccncc2)nc2ccc(Cl)cc12)N1CCN(Cc2ccc3c(c2)OCO3)CC1	?	-21.4%	?	-7.2%	39.8µM*	-6.5%
Brc1cccc(OCCN2CCOCC2)c1	8.91µM*	?	5.62µM*	0.0%	50.1µM*	-17.1%
Cc1cc(C(=O)N/N=C/c2cccn2C)n[nH]1	?	20.0%	-3.4%	-2.7%	-26.8%	8.2%
CC(C)OCC1Cn2c(nc3c2c(=O)n(C)c(=O)n3C)O1 (stereo unspecified)	4.1%	18.4%	-14.7%	5.7%	-1.9%	21.6%
CC12CCC(=O)N1C(C(=O)Nc1nc(-c3ccccc3Cl)cs1)CS2 (stereo unspecified)	50.1µM*	-3.3%	-35.1%	-3.9%	-8.5%	nt
O=C(Cn1c(=O)sc2ccccc21)Nc1ccc(O)cc1	-4.9%[59 µM]	17.0%	-6.3%	nt	-9.9%	79.4µM*
Cc1ccc(C(O)(C(=O)NNS(=O)(=O)c2ccc(C)cc2)c2ccc(C)cc2)cc1	-12.0%[59 µM]	9.3%	-19.9%	-6.3%	-0.8%	-11.6%
CC(=O)O[C@@H]1C(=O)[C@@]2(C)[C@H](O)C[C@H]3OC[C@]3(OC(C)=O)[C@@H]2[C@H](OC(=O)c2ccccc2)[C@@]2(O)C[C@H](OC(=O)[C@@H](O)[C@@H](NC(=O)c3ccccc3)c3ccccc3)C(C)=C1C2(C)C (stereo in doubt)	16.5%[21.5 µM]	nt	nt	nt	nt	?
CC(=O)OC[C@@H]1O[C@H](C/C=N\O[C@@H](C)CN2CCCc3nc(C)c(C)cc32)C=C[C@@H]1OC(C)=O	nt	nt	nt	nt	nt	-7.0%
COc1cccc(N2CC(C(=O)Nc3nnc(SCC(=O)c4ccccc4)s3)CC2=O)c1 (stereo unspecified)	-21.9%	12.7%	-13.1%	-10.6%	5.8%	79.4µM*
COc1cc(C(=O)N2CCN(c3cccc(C(F)(F)F)c3)CC2)ccc1OCC(=O)N1CCOCC1	nt	22.3%	-11.3%	nt	nt	nt
CCCc1nn2c(=O)cc(COC(=O)c3ccc(NC(=O)CCc4ccccc4)cc3)nc2s1	-26.8%[59 µM]	-4.2%	?	nt	-21.3%	nt
CCOc1cc(OCC)cc(C(=O)NC(=S)Nc2cccc(C(F)(F)F)c2)c1	-3.3%[59 µM]	11.4%	-10.3%	2.6%	-1.4%[57.1 µM]	89.1µM*
O=[N+]([O-])c1cccc(N/N=C/c2ccc(N3CCOCC3)cc2)c1	39.8µM*	39.8µM*	35.5µM*	nt	17.8µM*	-0.5%
Cc1cccc(NC(=O)CSc2nc3c(oc4ccccc43)c(=O)n2-c2ccccc2)c1C	-0.6%[59 µM]	5.1%	-18.5%	nt	1.0%	nt
COc1ccccc1N=C1NC(=O)/C(=C/c2ccc(N(C)C)cc2)S1	nt	-21.4%	?	?	44.7µM*	-15.5%
O=C(c1ccc2nc(N3CCCCC3)sc2c1)N1CCN(c2ccccn2)CC1	56.2µM*	54.4%	-29.0%	-13.3%	-31.0%	-1.7%
S=C(NCCc1ccccc1)N1CCN(C(=S)NCCc2ccccc2)CC1	-1.8%	12.8%	0.7%	3.3%	13.1%	nt
CC(=O)NNC(=S)NC(=O)c1cccc([N+](=O)[O-])c1	?	?	8.91µM*	1.3%	?	11.2µM*
CN1CCN(CC(=O)Nc2nc3ccccc3s2)CC1	35.5µM*	?	28.2µM*	0.0%	70.8µM*	-8.0%
CC1(C)CC(Nc2ccc(C(F)(F)F)cc2[N+](=O)[O-])CC(C)(C)N1	?	11.8%	-15.9%	5.4%	-22.0%	12.9%
COc1ccc2sc(SCCCS(=O)(=O)O)[n+](CCCS(=O)(=O)[O-])c2c1	?	27.3%	15.8µM*	-5.8%	56.2µM*	4.47µM*
COc1ccc2c(c1)O[C@@H](c1cccc(C(F)(F)F)c1)[C@H](OC(=O)NC1CCCC1)C2=O	nt	nt	nt	nt	nt	-9.1%
SMILES	G9a inh	HP1b chromo inh	JMJD2A Tudor	L3MBTL1 block	BAZ2B inh	Sfp PPTase inh
CCOc1ccc(NCC(=O)c2ccc(C)cc2)cc1	-8.7%[59 µM]	-15.5%	?	nt	35.5µM*	14.6%
CCC1=C2CC[C@H]3C(=O)N(CC)C(=O)[C@H]3[C@H]2[C@@]2(Cc3ccccc3)C(=O)N(CCOC)C(=O)N2C1=O	nt	nt	nt	nt	nt	14.6%
COc1ccc(OCC(=O)Nc2c(C(=O)N(CCN(C)C)Cc3ccco3)oc3ccccc23)cc1	15.4%[59 µM]	?	?	nt	70.8µM*	-15.3%
COc1ccc(N(Cc2cc3ccc(C)cc3[nH]c2=O)C(=O)c2ccco2)cc1	70.8µM*	34.2%	-1.1%	0.5%	12.3%	?
COc1cc(/C=C2\SC(=S)N(NC(=O)c3ccc(O)c(OC)c3)C2=O)ccc1O	35.5µM*	50.1µM*	56.2µM*	nt	35.5µM*	1.7%
COc1ccc(NC(=S)N(CCC(C)C)C2CCN(C(C)C)CC2)cc1	-50.2%	73.0%	-23.7%	nt	-2.0%	-2.8%
Cc1c(/C=N/NC(=O)CNc2ccccc2)c2ccccn2c1C(=O)c1ccccc1	39.8µM*	-16.8%	?	-15.6%	-21.8%	0.9%
COc1ccc(C(=O)NC(C)c2nnc(SCc3ccc(Cl)c(Cl)c3)n2C)cc1 (stereo unspecified)	31.6µM*	0.4%	-16.9%	3.0%	?	-9.4%
O=C(OCC#CCSc1nnc(-c2cccc3ccccc23)o1)c1ccccc1F	nt	nt	38.8%	nt	nt	nt
Brc1cccc(OCCN2CCCCC2)c1	7.08µM*	?	20µM*	-1.4%	?	?
C/C(=N\NC(=O)c1cc(O)cc(O)c1)c1ccc(NC(=O)Cc2ccccc2)cc1	8.91µM*	31.6µM*	14.1µM*	nt	8.91µM*	4.4%
COc1ccc(C2=C/C(=C\c3ccccc3OC(C)=O)C(=O)O2)cc1	nt	27.4%	18.4%	1.8%	-4.2%	-5.9%
COC(=O)c1ccc(CSc2nc3ccc(S(=O)(=O)N4CCOCC4)cc3[nH]2)cc1	14.1µM*	10.5%	-31.8%	-13.3%	-28.1%	1.3%
COc1ccccc1CNS(=O)(=O)c1cc(C)ccc1OC	-11.4%[59 µM]	35.6%	-7.8%	3.7%	7.8%	11.0%
CC(C)Nc1cccc(S(=O)(=O)N2CCCN(S(=O)(=O)c3ccc4c(c3)OCCO4)CC2)c1	nt	nt	-30.5%	nt	nt	nt
O=C1c2oc3ccccc3c(=O)c2C(c2ccccc2)N1Cc1ccc2c(c1)OCO2 (stereo unspecified)	?	21.8%	-14.1%	nt	0.3%	nt
N#Cc1c(-c2cccc(Cl)c2)[nH]c(=S)[nH]c1=O	nt	2.6%	-28.4%	10.8%	-3.7%	?
c1ccc(OCCCCn2cnc3ccccc32)cc1	4.3%[59 µM]	62.6%	1.0%	-4.9%[11.4 µM]	-2.7%	10.1%
CC1CCN(S(=O)(=O)c2ccc3c(c2)oc(=O)n3CC(=O)N2CCCCC2)CC1	-5.1%[59 µM]	34.9%	-11.3%	nt	-17.4%	nt
